These results are taken from PubChem BioAssay (NCI).

“And” between values parts separate entries of the source, which are not always exact repeats. Identical values can stand only once. Compounds without any hit were thinned out: in the full panel of roughly 83,000, 20% have a hit.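 Step 1: grow cells in 96-well plates. Step 2: add test compound at a single concentration. Step 3: incubate 48 h. Step 4: record percent growth.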 The source holds several records for some structures; these can differ, active in one and inactive in another. The source made the active and inactive calls. Rule for the calls: active = growth percent below 10; inactive = the rest.

Among the test systems are NCI-H23 lung; NCI-H226 lung; NCI-H322M lung; HOP-62 NSCLC; NCI-H460 lung; NCI-H522 lung; A549/ATCC NSCLC; 786-0 renal; COLO 205 colon; DU-145 prostate; K-562 leukemia; MALME-3M melanoma; MDA-MB-231 breast; RXF 393 renal; SF-268 CNS; SF-295 CNS; SF-539 CNS; UACC-257 melanoma; M14 melanoma; HOP-92 NSCLC.
What all share (experiment): NCI-60 one-dose screen, 48 h (100 = growth as untreated, 0 = no growth, -100 = all killed)
What all share (conditions): 10 µM unless noted

Consider `Nc1nc(SC/C=C/CCl)c2[nH]cnc2n1`, for which the growth with NCI-H23 lung is 102% (inactive) and 98.1% (inactive); with NCI-H226 lung, 95.8% (inactive) and 131% (inactive); in the test on NCI-H322M lung, 112% (inactive) and 115% (inactive); with HOP-62 NSCLC, 106% (inactive) and 99.8% (inactive); in the test on NCI-H460 lung it was 105% (inactive); in the test on NCI-H522 lung, 95.1% (inactive) and 86.7% (inactive). Moreover, the growth in the test on A549/ATCC NSCLC was 95.4% (inactive) and 103% (inactive); with 786-0 renal, 102% (inactive) and 99.1% (inactive); in the test with COLO 205 colon, 104% (inactive) and 116% (inactive); in the test on DU-145 prostate, 110% (inactive); in the test with K-562 leukemia, 103% (inactive) and 90.7% (inactive); in the test on MALME-3M melanoma it was 114% (inactive) and 92.3% (inactive). Moreover, the growth is 112% (inactive) and 102% (inactive) in the test with MDA-MB-231 breast; 112% (inactive) and 133% (inactive) in the test on RXF 393 renal; 104% (inactive) and 107% (inactive) in the test with SF-268 CNS; 97.2% (inactive) and 112% (inactive) in the test on SF-295 CNS; 114% (inactive) and 97.5% (inactive) with SF-539 CNS; 94.7% (inactive) and 102% (inactive) in the test on UACC-257 melanoma. The growth in the test on M14 melanoma was 107% (inactive) and 98.9% (inactive).
For the compound `Nc1ncnc2c1ncn2C1CC(O)C(CO)O1` (stereo unspecified), the growth is 106% (inactive) and 112% (inactive) in the test with NCI-H23 lung; 101% (inactive) and 105% (inactive) in the test on NCI-H226 lung; 155% (inactive) and 112% (inactive) in the test on NCI-H322M lung; 109% (inactive) and 105% (inactive) in the test on HOP-62 NSCLC; 102% (inactive) and 124% (inactive) in the test on NCI-H460 lung; 142% (inactive) and 100% (inactive) with NCI-H522 lung. Moreover, the growth in the test with A549/ATCC NSCLC is 101% (inactive); in the test on 786-0 renal, 101% (inactive) and 105% (inactive); in the test on COLO 205 colon, 116% (inactive) and 107% (inactive); in the test on DU-145 prostate, 125% (inactive) and 118% (inactive); in the test with K-562 leukemia it was 116% (inactive) and 96.6% (inactive); with MALME-3M melanoma it was 220% (inactive) and 110% (inactive). For the same compound, the growth in the test with MDA-MB-231 breast is 112% (inactive) and 119% (inactive); in the test with RXF 393 renal, 109% (inactive); in the test with SF-268 CNS it was 116% (inactive) and 107% (inactive); with SF-295 CNS it was 82.6% (inactive) and 95% (inactive); with SF-539 CNS, 89.6% (inactive) and 121% (inactive); in the test with UACC-257 melanoma it was 102% (inactive). Also, the growth with M14 melanoma is 113% (inactive) and 103% (inactive).
With `CC1=C(/C=C/C(C)=C/C=C/C(C)=C/C=N/NC(=S)NC(=S)N/N=C/C=C(C)/C=C/C=C(C)/C=C/C2=C(C)CCCC2(C)C)C(C)(C)CCC1`, the growth is -27.2% (active) and -49.8% (active) with NCI-H23 lung; -66.4% (active) and -86.6% (active) in the test on NCI-H226 lung; 85.1% (inactive) and 63.8% (inactive) in the test on NCI-H322M lung; 8.37% (active) and -6.69% (active) with NCI-H460 lung; -0.81% (active) and -9.45% (active) in the test on HOP-92 NSCLC; -84.1% (active) and -88.9% (active) with NCI-H522 lung. For the same compound, the growth with A549/ATCC NSCLC was 17.3% (inactive) and 3.05% (active); with 786-0 renal it was -41.4% (active) and -58.8% (active); with COLO 205 colon, -79.7% (active); in the test with DU-145 prostate it was 45.4% (inactive) and 40.3% (inactive); in the test with K-562 leukemia it was 1.87% (active) and -33.1% (active); with MALME-3M melanoma it was -42.6% (active) and -41.6% (active). Further, the growth is 21.6% (inactive) and -34.1% (active) in the test with MDA-MB-231 breast; -98.2% (active) in the test with RXF 393 renal; 30.9% (inactive) and -13% (active) with SF-268 CNS; 30.3% (inactive) and -7.18% (active) in the test with SF-295 CNS; -82.5% (active) and -94.5% (active) in the test with SF-539 CNS; 12.7% (inactive) and -28.3% (active) in the test with UACC-257 melanoma. For the same compound, in the test on M14 melanoma, the growth was -94.8% (active) and -97.5% (active).
Consider `ClC/C=C/CSc1ncnc2nc[nH]c12`, for which the growth in the test on NCI-H23 lung was 101% (inactive) and 102% (inactive); in the test with NCI-H226 lung, 98.9% (inactive) and 123% (inactive); in the test with NCI-H322M lung it was 110% (inactive); with HOP-62 NSCLC, 91.9% (inactive) and 108% (inactive); in the test with NCI-H460 lung, 105% (inactive) and 106% (inactive); with HOP-92 NSCLC, 104% (inactive). The growth with NCI-H522 lung was 102% (inactive) and 77.3% (inactive); in the test on 786-0 renal it was 106% (inactive) and 102% (inactive); with COLO 205 colon, 109% (inactive) and 116% (inactive); in the test with DU-145 prostate, 110% (inactive) and 116% (inactive); in the test on K-562 leukemia, 82.1% (inactive) and 73.3% (inactive); with MALME-3M melanoma, 116% (inactive) and 95.9% (inactive). Also, the growth in the test with MDA-MB-231 breast is 109% (inactive) and 96.3% (inactive); with RXF 393 renal, 109% (inactive) and 141% (inactive); in the test with SF-268 CNS, 103% (inactive) and 119% (inactive); with SF-295 CNS, 101% (inactive) and 117% (inactive); in the test with SF-539 CNS it was 101% (inactive) and 103% (inactive); with UACC-257 melanoma, 118% (inactive) and 104% (inactive). Moreover, in the test with M14 melanoma, the growth is 104% (inactive) and 103% (inactive).
For `c1ccc(NCc2ccc3c(c2)OCO3)cc1`, the growth in the test with NCI-H23 lung is 100% (inactive) and 105% (inactive); in the test with NCI-H226 lung, 103% (inactive) and 97.9% (inactive); with NCI-H322M lung, 114% (inactive) and 99.2% (inactive); with HOP-62 NSCLC, 93.7% (inactive) and 101% (inactive); with NCI-H460 lung it was 105% (inactive) and 99.4% (inactive); with NCI-H522 lung, 91.1% (inactive) and 95.6% (inactive). Moreover, the growth in the test on A549/ATCC NSCLC was 103% (inactive) and 95.3% (inactive); in the test on 786-0 renal, 102% (inactive) and 96.8% (inactive); in the test with COLO 205 colon it was 113% (inactive) and 102% (inactive); in the test with DU-145 prostate, 111% (inactive) and 108% (inactive); in the test with K-562 leukemia it was 105% (inactive) and 98.7% (inactive); with MALME-3M melanoma, 106% (inactive) and 119% (inactive). In addition, the growth with MDA-MB-231 breast is 100% (inactive) and 106% (inactive); in the test with RXF 393 renal it was 104% (inactive) and 95.2% (inactive); with SF-268 CNS, 99.1% (inactive) and 99.4% (inactive); in the test on SF-295 CNS, 105% (inactive); in the test on SF-539 CNS, 102% (inactive) and 91.4% (inactive); in the test with UACC-257 melanoma, 101% (inactive) and 97.5% (inactive). Besides, the growth in the test with M14 melanoma was 101% (inactive).
In the case of `CCOC(=O)c1sc(N)nc1-c1ccccc1`, the growth was 101% (inactive) with NCI-H23 lung; 98.7% (inactive) with NCI-H226 lung; 97% (inactive) in the test on NCI-H322M lung; 87.9% (inactive) in the test with HOP-62 NSCLC; 104% (inactive) in the test with NCI-H460 lung; 95.5% (inactive) in the test with NCI-H522 lung. The growth was 101% (inactive) in the test on A549/ATCC NSCLC; 95.1% (inactive) in the test on 786-0 renal; 102% (inactive) with COLO 205 colon; 113% (inactive) in the test with DU-145 prostate; 96% (inactive) in the test on K-562 leukemia; 120% (inactive) in the test on MALME-3M melanoma. The growth is 117% (inactive) in the test with MDA-MB-231 breast; 102% (inactive) with RXF 393 renal; 108% (inactive) in the test on SF-268 CNS; 88.4% (inactive) with SF-539 CNS; 98.1% (inactive) with UACC-257 melanoma; 99.7% (inactive) in the test on M14 melanoma.
Take `CC(CN=Cc1ccccc1O)N=Cc1ccccc1O` (stereo unspecified): the growth was 101% (inactive) and 102% (inactive) in the test with NCI-H23 lung; 92.6% (inactive) and 91.4% (inactive) in the test on NCI-H226 lung; 79.2% (inactive) and 113% (inactive) in the test with NCI-H322M lung; 98.9% (inactive) and 104% (inactive) in the test with HOP-62 NSCLC; 107% (inactive) and 100% (inactive) with NCI-H460 lung; 85.4% (inactive) with HOP-92 NSCLC. Further, the growth in the test with NCI-H522 lung was 75.7% (inactive) and 106% (inactive); with 786-0 renal, 104% (inactive) and 109% (inactive); in the test on COLO 205 colon, 98.5% (inactive); in the test on DU-145 prostate it was 121% (inactive) and 105% (inactive); with K-562 leukemia, 78.7% (inactive) and 88.2% (inactive); in the test with MALME-3M melanoma, 124% (inactive) and 110% (inactive). Also, the growth is 111% (inactive) and 104% (inactive) in the test on MDA-MB-231 breast; 102% (inactive) and 91% (inactive) in the test with RXF 393 renal; 108% (inactive) and 91% (inactive) in the test on SF-268 CNS; 112% (inactive) in the test on SF-295 CNS; 94.9% (inactive) and 87.9% (inactive) with SF-539 CNS; 87.7% (inactive) and 121% (inactive) in the test with UACC-257 melanoma. For the same compound, in the test with M14 melanoma, the growth was 106% (inactive) and 102% (inactive).
On to `CNc1cc(-c2cccc(OC(F)(F)F)c2)nc2ccc(N3CCCC3)cc12`, for which the growth was 66.5% (inactive) and 6.85% (active) and 8.59% (active) with NCI-H23 lung; 94.6% (inactive) and 68.5% (inactive) and -35.2% (active) in the test with NCI-H226 lung; 61.8% (inactive) and -4.66% (active) and 76.6% (inactive) in the test with NCI-H322M lung; -68% (active) and -62.5% (active) and -65.4% (active) with NCI-H460 lung; -31.9% (active) and 13% (inactive) and 28.5% (inactive) with HOP-92 NSCLC; 32.2% (inactive) and -63.9% (active) and -35.6% (active) in the test on NCI-H522 lung. The growth is -34.3% (active) and 9.17% (active) and 15.2% (inactive) in the test with A549/ATCC NSCLC; -86% (active) and -95.3% (active) and -67.6% (active) in the test on 786-0 renal; -25.6% (active) and -81.7% (active) and -75.7% (active) with COLO 205 colon; -43.5% (active) and 6.55% (active) and 12.9% (inactive) in the test on DU-145 prostate; -42.3% (active) and -31.2% (active) and -12.4% (active) in the test on K-562 leukemia; -74.2% (active) and -88.1% (active) and -75.4% (active) in the test on MALME-3M melanoma. Besides, the growth in the test with MDA-MB-231 breast is -47.4% (active) and -63.4% (active) and -2.52% (active); in the test on RXF 393 renal, -64.4% (active) and -78.3% (active) and -67.5% (active); in the test on SF-268 CNS, 78.9% (inactive) and 61.6% (inactive) and 55.9% (inactive); with SF-295 CNS, 82.8% (inactive) and -66.4% (active) and -74.5% (active); in the test on SF-539 CNS, -76.6% (active) and -78.4% (active) and -68.4% (active); in the test with UACC-257 melanoma, 82% (inactive) and -59.4% (active) and -57.4% (active). Also, the growth in the test on M14 melanoma is -87% (active) and -86.6% (active) and -76.4% (active).
